From ChEMBL document CHEMBL4513146, “CO-ADD screening of Karazin Kharkiv National University (Ukraine) compounds”
Potency and affinity values are given separately.

Columns and labels:
[1] = test system: Staphylococcus aureus; details: Concentration 32 ug.mL-1;; ASSAY_TEST Inhibition of Bacterial Growth; detection method Absorption (OD600); MEDIA CAMHB; plate type 384well; NBS; CORNING #3640; time 18 hr
[2] = test system: Escherichia coli; details: Concentration 32 ug.mL-1;; ASSAY_TEST Inhibition of Bacterial Growth; detection method Absorption (OD600); MEDIA CAMHB; plate type 384well; NBS; CORNING #3640; time 18 hr

| SMILES | Inhibition [1] | Inhibition [2] |
| --- | --- | --- |
| CCc1ccc(N(Cc2ccccc2F)S(=O)(=O)c2cccn3c(C)nnc23)cc1 | 15.67% | -1.05% |
| O=C(Cn1nc2ccc(Sc3ccccc3)nn2c1=O)Nc1ccc(F)c(Cl)c1 | 8.3% | -2.75% |
| Cc1nnc2c(S(=O)(=O)N(Cc3ccc(F)cc3)c3ccc(C(C)C)cc3)cccn12 | -0.08% | -8.42% |
| O=c1c2nnc(SCc3cccc(F)c3)n2ccn1-c1ccc(Br)cc1 | 15.11% | -3.12% |
| CC(=O)c1cccc(NC(=O)Cn2nc3c(N4CCN(c5ccccc5C)CC4)nccn3c2=O)c1 | 17.73% | 2.22% |
| O=C(Cn1nc2ccc(SC3CCCCC3)nn2c1=O)NCc1ccc(Cl)cc1 | 6.56% | -1.29% |
| CCCCc1ccc(NC(=O)Cn2nc3c(N4CC(C)CC(C)C4)nccn3c2=O)cc1 (centres undefined) | -4.53% | -8.88% |
| Cc1nnc2ccc(S(=O)(=O)N(Cc3cc(F)cc(F)c3)c3ccccc3)cn12 | 12.61% | -1.77% |
| COc1ccc(CNC(=O)CCc2nnc3c(N4CCCCC4)nc4ccccc4n23)cc1OC | 16.6% | 2.89% |
| Cc1ccc(CSc2nnc3c(=O)n(-c4ccc(Br)cc4)ccn23)cc1 | 13.68% | -2.08% |
| COc1cccc(-n2ccn3c(SCC(=O)c4ccc(C)cc4)nnc3c2=O)c1 | 8.57% | -9.45% |
| CCCc1nnc2c(=O)n(CC(=O)Nc3cccc(Br)c3)c3ccccc3n12 | 8.23% | -5.6% |
| Cc1ccc(NC(=O)Cn2c(=O)c3nnc(C(C)C)n3c3ccccc32)c(C)c1 | 15.48% | 8.06% |
| Cc1ccc(-c2cc3c4nn(CC(=O)Nc5c(C)cccc5C)c(=O)n4ccn3n2)cc1 | 9.95% | 0.29% |
| Cc1nnc2c(S(=O)(=O)N(Cc3cccc(F)c3)c3cccc(F)c3)cccn12 | 18.57% | 0.97% |
| O=C(CSc1nc2ccccc2n2cnnc12)N1CCN(c2ccc(F)cc2)CC1 | 13.82% | 1.79% |
| Cc1ccc(-c2ccc3nn(CC(=O)NC4CCCCC4)c(=O)n3n2)cc1C | 8.8% | 0.07% |
| Cc1nnc2c(=O)n(CC(=O)Nc3ccc(Cl)cc3F)c3ccccc3n12 | 7.03% | -1.92% |
| Cc1oc(-c2ccc(OC(C)C)cc2)nc1CSc1nc2ccccc2n2c(C(C)C)nnc12 | -4.43% | -16.17% |

| SMILES | Inhibition [1] | Inhibition [2] |
| --- | --- | --- |
| COc1ccc(CCNC(=O)Cn2nc3c(N4CCOCC4)nccn3c2=O)cc1OC | 21.7% | 0.1% |
| Cc1nnc2ccc(S(=O)(=O)N(Cc3ccc(Cl)cc3)c3cccc(F)c3)cn12 | 2.65% | -4.46% |
| O=C(Cn1nc2c3cc(-c4ccc(Cl)cc4)nn3ccn2c1=O)Nc1ccc2c(c1)OCO2 | 8.69% | 2.9% |
| Cc1ccc(NC(=O)Cn2nc3ccc(SC(C)(C)C)nn3c2=O)cc1C | -0.92% | 2.46% |
| CCCCn1c(=O)c2sccc2n2c(CCC(=O)Nc3ccc(OC(F)(F)F)cc3)nnc12 | 0.43% | -8.31% |
| Cc1ccc(CNC(=O)Cn2nc3c(SC4CCCCC4)nccn3c2=O)cc1 | 7.11% | -3.86% |
| Cc1ccc(C)c(NC(=O)Cn2nc3cc(C)nc(Nc4ccc(F)cc4)n3c2=O)c1 | -0.57% | -5.84% |
| O=S(=O)(c1ccc2nncn2c1)N(Cc1ccc(F)cc1)c1ccc(F)c(F)c1 | -11.56% | -13.53% |
| Cc1nnc2c(=O)n(CC(=O)Nc3ccc(Cl)cc3)c3ccccc3n12 | 6.71% | 2.85% |
| COc1ccc(-c2cc3c4nn(CC(=O)N5CCCc6ccccc65)c(=O)n4ccn3n2)cc1 | 6.07% | 1.46% |
| COc1cccc(CN(c2ccc(F)c(F)c2)S(=O)(=O)c2cccn3c(C)nnc23)c1 | 17.08% | 2.94% |
| C=Cc1ccc(CSc2nnc3c(=O)n(-c4ccc(Br)cc4)ccn23)cc1 | 2.47% | -8.25% |
| O=c1n(Cc2nc(-c3ccc(Cl)cc3)no2)nc2ccc(-c3ccccc3)nn12 | 1% | -5.36% |
| O=C(CSc1nnc2c(=O)n(-c3ccccc3)ccn12)Nc1ccc2c(c1)OCO2 | 8.51% | -2.5% |
| CCOc1ccccc1CNC(=O)CCc1nnc2ccc(-c3ccc(C)cc3)nn12 | 9.96% | -0.64% |
| Cc1ccc(F)cc1NC(=O)CSc1nnc2ccc(C(=O)Nc3cccc(F)c3)cn12 | 13.04% | 0.82% |
| Cc1ccc(Sc2nccn3c(=O)n(CC(=O)N4CCN(c5ccc(F)cc5)CC4)nc23)c(C)c1 | -13.09% | -20.44% |
| COc1ccc(N(Cc2cccc(C)c2)S(=O)(=O)c2ccc3nnc(C)n3c2)cc1 | 2.37% | -2.14% |
